Reference: PubChem BioAssay AID743144 (Broad Institute, 2013)
Measured potencies and affinities stand elsewhere. Results filed as inconclusive are left out. Calls of active or inactive are those of the source. The rule behind the calls is not given here.

Test: cytotoxicity in COV362 ovarian cancer cells, dose response, cytotoxicity control for PAX8 inhibitor project, cell-based, plate reader, dry powder, SA12 (AID 743144)
Details: series mostly up to 35 µM
In the case of N#C[C@@H]1[C@@H](c2ccc(C3=CCCCC3)cc2)[C@@H](CO)N1C(=O)NC1CCCCC1, the outcome is reported as “inactive”.
For O=S(=O)(Nc1cccc2cccnc12)c1ccccc1, the outcome was “inactive”.
With O=C(CN1C(=O)c2ccccc2S1(=O)=O)c1ccccc1Cl the outcome was “inactive”.
With C[C@H](CO)N1C[C@H](C)[C@@H](CN(C)S(=O)(=O)c2ccc(Cl)cc2)OCCCC[C@H](C)Oc2ccc(NS(=O)(=O)c3ccccc3)cc2C1=O the outcome was “inactive”.
With COc1cccc(C#Cc2ccc([C@@H]3[C@@H](C#N)N(C(=O)C4CCCC4)[C@@H]3CO)cc2)c1 the outcome was “inactive”.
With CC(C)(C)c1nnc(NC(=O)CCS(=O)(=O)c2ccccc2)s1 the outcome was “inactive”.
With CC(C)c1cc(C(=O)OCC(=O)N2CCN(C(=O)c3ccco3)CC2)c(O)c(C(C)C)c1 the outcome was “inactive”.
With COc1ccc(S(=O)(=O)Nc2ccc3c(c2)CC(=O)N([C@@H](C)CO)C[C@@H](C)[C@@H](CN(C)Cc2ccc(-c4ccccc4)cc2)O3)cc1 the outcome was “inactive”.
With COc1ccccc1C#Cc1ccc([C@@H]2[C@@H](C#N)N(C(=O)C3CCCCC3)[C@H]2CO)cc1 the outcome was “inactive”.
With Cc1ccc(S(=O)(=O)CC(CN2CCCCC2)N2CCCCC2)cc1 (configuration not stated) the outcome was “inactive”.
In the case of C[C@H]1CN([C@@H](C)CO)C(=O)CCCn2nncc2CO[C@@H]1CN(C)C(=O)Nc1ccc(-c2cccs2)cc1, the outcome is reported as “inactive”.
For C[C@@H]1CN([C@@H](C)CO)S(=O)(=O)c2ccc(C#C[C@@H](C)O)cc2O[C@H]1CN(C)Cc1ccc(-c2ccccc2)cc1, the outcome was “inactive”.
With N#C[C@H]1[C@@H](c2ccc(C3=CCCC3)cc2)[C@@H](CO)N1C(=O)NC1CCCCC1 the outcome was “inactive”.
With N#C[C@@H]1[C@@H](c2ccc(-c3cccc(F)c3)cc2)[C@H](CO)N1C(=O)NC1CCCC1 the outcome was “inactive”.
In the case of COCC(=O)N1[C@H](CO)[C@H](c2ccc(-c3cccnc3)cc2)[C@@H]1C#N, the outcome is reported as “inactive”.
With O=C1/C(=C/c2cccc(Br)c2)SC(=S)N1CCC(=O)N(CCO)c1ccccc1 the outcome was “inactive”.
In the case of N#C[C@@H]1[C@@H](c2ccc(-c3ccccc3F)cc2)[C@@H](CO)N1C(=O)C1CCC1, the outcome is reported as “inactive”.
With COc1cccc(C#Cc2ccc([C@@H]3[C@H](C#N)N(C(=O)c4ccccn4)[C@H]3CO)cc2)c1 the outcome was “inactive”.
In the case of N#C[C@@H]1[C@H](c2ccc(-c3ccccc3F)cc2)[C@@H](CO)N1C(=O)Cc1ccccc1, the outcome is reported as “inactive”.
With O=C1/C(=C/c2ccccc2)SC(=S)N1CC(=O)N1CCCCC1c1cccnc1 (configuration not stated) the outcome was “inactive”.
With O=C(C[C@H]1CC[C@H]2[C@@H](COC[C@@H](O)CN2S(=O)(=O)c2cccc(Cl)c2)O1)Nc1ccc(-c2ccccc2)cc1 the outcome was “inactive”.
In the case of N#C[C@@H]1[C@H](c2ccc(C#CC3CCCCC3)cc2)[C@H](CO)N1S(=O)(=O)c1ccccc1, the outcome is reported as “inactive”.
